Structures are written as SMILES. The source made the active and inactive calls.

One experiment is described as follows: probe aLefty1 binding on compound microarray – biochemical, small-molecule microarray, 635/667 nm fluorescence, primary screen (AID 1153).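 Note: score merges spot fluorescence with signal-to-noise ratio from the scanned slide images.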 Particulars: higher = more signal.
As to `C=CC[C@H](OC(=O)Nc1ccc(OC)cc1)c1ccc(O)c2ccccc12`, the composite z-score came out at 0.122.
Turning to `COC(=O)[C@@]1(Cc2ccc(OC)cc2)[C@H]2c3cc(C(=O)N4CCCC4)n(CCc4cc5ccccc5[nH]4)c3C[C@H]2CN1C(=O)c1ccccc1`, the composite z-score is 0.712.
In turn, `COc1ccc(CCNC(=O)[C@@]2(Sc3ccc(C)cc3)CC(=O)N(Cc3cc(C(F)(F)F)cc(C(F)(F)F)c3)[C@@H]2c2ccc(CO)cc2I)cc1` registered a composite z-score of 0.0509.
The same measure, in the same setting: as for `COc1ccc(C(O)C2C=CC3C(=O)N(C)C(=O)C3N2N2CCCCC2)cc1` (configuration not stated), the figure is 0.381.
Same read-out and setting: as for `COc1ccc([Si](C)(C)[C@@H]2[C@@H](CC(=O)N3CCC[C@H]3CO)O[C@]3(C(=O)N(Cc4ccc(N5C(=O)c6cccc7cccc5c67)cc4)c4ccccc43)[C@H]2C)cc1`, the figure is -0.0984.
Still for that read-out and setting: as for `O=C1c2ccccc2[C@@]2(Cc3ccccc3N(C3CC3)C2=O)[C@H](c2ccc(CO)cc2)N1C1CCCCC1`, the figure is -0.0066; as for `CCOC(=O)C1=CC[C@@H](c2cc(Cl)ccc2Cl)N(S(=O)(=O)c2ccc(C)cc2)[C@H]1c1ccc(OC)cc1`, 0.369.
The compound `CC=CC(O)C1C=CC2C(=O)N(C)C(=O)C2N1N1CCCCC1` (configuration not stated) registered a composite z-score of -0.0359.
Same read-out and setting: then `C=C(C(=O)CC[C@H](OC(C)=O)c1cccc(OCCO)c1)C(C)C`, with -0.283; and `CC(C)C(=C=CC[C@H](O)c1ccc(OCCO)cc1)C[C@H](O)c1cc(Cl)cc(Cl)c1O`, with 0.121.
On the same count and under the same terms, then `COc1ccc(C#Cc2ccc3c(c2)[C@]2(C(=O)N3)[C@H](C(=O)N3CCc4cc(OC)c(OC)cc4C3)[C@H]3C(=O)O[C@H](c4ccccc4)[C@H](c4ccccc4)N3[C@@H]2c2ccc(O)cc2)cc1`, with 0.0839; and `CN1C(=O)[C@@]2(CCS(=O)(=O)c3ccccc3)N=C(c3ccc(OCCCO)cc3)O[C@H]2c2ccccc21`, with -0.0003.
On the same count and under the same terms, then `CC[C@H]1C2=C3C(CC[C@H]4C(OCc5ccc(F)cc5C(F)(F)F)OC[C@](C)([C@@H]34)N(C(=O)OC(C)(C)C)C2)C2COC(=O)OCC21` (some centres not stated), with 0.513; and `Cc1ccc(S[C@]2(C(=O)NCc3ccccc3)CC(=O)N(C(C)C)[C@@H]2c2ccc(CO)cc2I)cc1`, with 0.33; and `Cc1ccc(C(C)CC(O)C2C=CC3C(=O)N(c4ccccc4)C(=O)C3N2Nc2ccc(C(C)C)cc2)o1` (configuration not stated), with 0.629.
Compound `COCCOC(=O)N1C(=O)[C@@]2(c3cc(C#Cc4ccc(OC)cc4)ccc31)[C@H](C(=O)NC[C@H](O)c1ccccc1)[C@H]1C(=O)O[C@H](c3ccccc3)[C@H](c3ccccc3)N1[C@@H]2c1ccc(O)cc1` gave a composite z-score of 0.289.
`COCCOC(=O)N1C(=O)[C@@]2(c3cc(C#CC4(O)CCCCCC4)ccc31)[C@H](C(N)=O)[C@H]1C(=O)O[C@H](c3ccccc3)[C@H](c3ccccc3)N1[C@@H]2c1ccc(O)cc1` came in with a composite z-score of -0.0186.
`CC1CC/C=C\[C@H]2OC34C=CCN(C(C)C)C(=O)[C@H]3N(CCCCCO)C(=O)[C@@H]4C2C(=O)O1` (some centres not stated) returned a composite z-score of -0.15.
On the same count and under the same terms, as for `CCOC(=O)C1=CC[C@@H](c2ccccc2)N(S(=O)(=O)c2ccc(C)cc2)C1`, the figure is 0.638; as for `CCN(CC)c1ccc(N2CC=CC34O[C@@H]5/C=C\CCC(C)OC(=O)C5[C@H]3C(=O)N(CCO)[C@@H]4C2=O)cc1` (some centres not stated), 0.33; as for `C=CCOC(=O)[C@H]1[C@@H]2C(=O)O[C@@H](c3ccccc3)[C@@H](c3ccccc3)N2[C@@H](c2ccc(OCCOC(=O)[C@H]3C[C@H]4C(=O)N[C@@H](CCCC[N+](C)(C)C)C(=O)N4[C@H]3c3cccc(OCCO)c3)cc2)[C@]12C(=O)Nc1ccc(I)cc12`, -0.17.
On the same count and under the same terms, as for `O=C1C[C@@](C(=O)NCC(F)(F)F)(c2ccc([N+](=O)[O-])cc2)[C@@H](c2ccc(CO)cc2)N1C1CCCCC1`, the figure is 0.517.

A short description of a further experiment: plasmodial surface anion channel blockers, osmotic lysis – cell-based, P. falciparum Indochina, OD700, 1 h, primary screen (AID 1154). Particulars: P. falciparum Indochina infected RBC osmotic lysis, higher = more signal, called active from +8 up or from −8 down.
As to `COC(=O)C1(Cc2ccccc2)C=C2C(=C(C(C)C)C(=O)C2C)CN1` (configuration not stated), the z-score was 2.03 (inactive).
As to `Cc1c(NC(=O)/C(C#N)=C/C=C/c2ccccc2[N+](=O)[O-])c(=O)n(-c2ccccc2)n1C`, the z-score is 2.91 (inactive).
On the same count and under the same terms, then `[N-]=[N+]=NCc1ccccc1C[C@@]1(C(=O)NCCN2CCOCC2)N=C(c2ccc(OCCCO)cc2)O[C@@H]1c1ccccc1N=[N+]=[N-]`, with 31.3 (active); and `C[n+]1ccc(CCCO)cc1`, with 0.599 (inactive).
Take `CN1C(=O)C2C=CC(C(O)c3c(F)cccc3Cl)N(Nc3ccccc3)C2C1=O` (configuration not stated): the z-score was 0.32 (inactive).
Regarding `C=C[C@@H](C)[C@H](OC(=O)Nc1ccc(SC)cc1)c1ccc(OCCO)cc1`, the z-score was 27.9 (active).
Consider `CC(C)C(O)C1C=CC2C(=O)N(C)C(=O)C2N1N(c1ccccc1)c1ccccc1` (configuration not stated), for which the z-score was 0.321 (inactive).
As for `O=C1c2ccccc2[C@](Cc2ccccc2I)(C(=O)NCc2ccccc2)[C@H](c2ccc(CO)cc2)N1C1CCCCC1`, the z-score was 2.39 (inactive).
The same measure, in the same setting: as for `CC(=O)n1cc(C(O)C2C=CC3C(=O)N(Cc4ccccc4)C(=O)C3N2n2cnnc2)c2ccccc21` (configuration not stated), the figure is 8.09 (active); as for `COc1cc2c(cc1OC)CN(C(=O)[C@H]1[C@@H]3C(=O)O[C@@H](c4ccccc4)[C@@H](c4ccccc4)N3[C@@H](c3ccc(OCCO)cc3)[C@]13C(=O)Nc1ccc(C#CC4(O)CCCCCC4)cc13)CC2`, 3.15 (inactive).
Same read-out and setting: as for `O=c1cccc(-c2ccc(C(F)(F)F)cc2)o1`, the figure is 20.1 (active).
Same read-out and setting: as for `COc1ccc(C(O)C2C=CC3C(=O)N(Cc4ccccc4)C(=O)C3N2n2cnnc2)c2ccccc12` (configuration not stated), the figure is 0.782 (inactive); as for `CC(C)(C)OC(=O)CC[C@]1(C(=O)NCCN2CCOCC2)N=C(c2ccc(OCCCO)cc2)O[C@H]1c1ccccc1N=[N+]=[N-]`, 31.3 (active).
As to `C=CC[C@H](OC(=O)Nc1ccc(OC)cc1)c1ccc(O)c2ccccc12`, the z-score is 5.07 (inactive).
In the case of `COC(=O)[C@@]1(Cc2ccc(OC)cc2)[C@H]2c3cc(C(=O)N4CCCC4)n(CCc4cc5ccccc5[nH]4)c3C[C@H]2CN1C(=O)c1ccccc1`, the z-score was 4.17 (inactive).
With `COc1ccc(CCNC(=O)[C@@]2(Sc3ccc(C)cc3)CC(=O)N(Cc3cc(C(F)(F)F)cc(C(F)(F)F)c3)[C@@H]2c2ccc(CO)cc2I)cc1`, the z-score was 10.5 (active).
As to `COc1ccc(C(O)C2C=CC3C(=O)N(C)C(=O)C3N2N2CCCCC2)cc1` (configuration not stated), the z-score is 1.41 (inactive).
Turning to `COc1ccc([Si](C)(C)[C@@H]2[C@@H](CC(=O)N3CCC[C@H]3CO)O[C@]3(C(=O)N(Cc4ccc(N5C(=O)c6cccc7cccc5c67)cc4)c4ccccc43)[C@H]2C)cc1`, the z-score is 5.77 (inactive).
Still for that read-out and setting: as for `O=C1c2ccccc2[C@@]2(Cc3ccccc3N(C3CC3)C2=O)[C@H](c2ccc(CO)cc2)N1C1CCCCC1`, the figure is 0.667 (inactive); as for `CCOC(=O)C1=CC[C@@H](c2cc(Cl)ccc2Cl)N(S(=O)(=O)c2ccc(C)cc2)[C@H]1c1ccc(OC)cc1`, 2.98 (inactive).
As to `CC=CC(O)C1C=CC2C(=O)N(C)C(=O)C2N1N1CCCCC1` (configuration not stated), the z-score was 0.974 (inactive).
Still for that read-out and setting: as for `C=C(C(=O)CC[C@H](OC(C)=O)c1cccc(OCCO)c1)C(C)C`, the figure is 2.12 (inactive).
Same read-out and setting: then `CC(C)C(=C=CC[C@H](O)c1ccc(OCCO)cc1)C[C@H](O)c1cc(Cl)cc(Cl)c1O`, with 19.4 (active); and `COc1ccc(C#Cc2ccc3c(c2)[C@]2(C(=O)N3)[C@H](C(=O)N3CCc4cc(OC)c(OC)cc4C3)[C@H]3C(=O)O[C@H](c4ccccc4)[C@H](c4ccccc4)N3[C@@H]2c2ccc(O)cc2)cc1`, with 0.488 (inactive); and `CN1C(=O)[C@@]2(CCS(=O)(=O)c3ccccc3)N=C(c3ccc(OCCCO)cc3)O[C@H]2c2ccccc21`, with 30.1 (active).
Turning to `CC[C@H]1C2=C3C(CC[C@H]4C(OCc5ccc(F)cc5C(F)(F)F)OC[C@](C)([C@@H]34)N(C(=O)OC(C)(C)C)C2)C2COC(=O)OCC21` (some centres not stated), the z-score was 1.28 (inactive).
In the case of `Cc1ccc(S[C@]2(C(=O)NCc3ccccc3)CC(=O)N(C(C)C)[C@@H]2c2ccc(CO)cc2I)cc1`, the z-score is 5.42 (inactive).
On the same count and under the same terms, then `Cc1ccc(C(C)CC(O)C2C=CC3C(=O)N(c4ccccc4)C(=O)C3N2Nc2ccc(C(C)C)cc2)o1` (configuration not stated), with 1.45 (inactive); and `COCCOC(=O)N1C(=O)[C@@]2(c3cc(C#Cc4ccc(OC)cc4)ccc31)[C@H](C(=O)NC[C@H](O)c1ccccc1)[C@H]1C(=O)O[C@H](c3ccccc3)[C@H](c3ccccc3)N1[C@@H]2c1ccc(O)cc1`, with 1.48 (inactive); and `COCCOC(=O)N1C(=O)[C@@]2(c3cc(C#CC4(O)CCCCCC4)ccc31)[C@H](C(N)=O)[C@H]1C(=O)O[C@H](c3ccccc3)[C@H](c3ccccc3)N1[C@@H]2c1ccc(O)cc1`, with 1.7 (inactive).
The same measure, in the same setting: as for `CC1CC/C=C\[C@H]2OC34C=CCN(C(C)C)C(=O)[C@H]3N(CCCCCO)C(=O)[C@@H]4C2C(=O)O1` (some centres not stated), the figure is -0.54 (inactive); as for `CCOC(=O)C1=CC[C@@H](c2ccccc2)N(S(=O)(=O)c2ccc(C)cc2)C1`, 2.45 (inactive); as for `CCN(CC)c1ccc(N2CC=CC34O[C@@H]5/C=C\CCC(C)OC(=O)C5[C@H]3C(=O)N(CCO)[C@@H]4C2=O)cc1` (some centres not stated), 3.17 (inactive).
Same read-out and setting: as for `C=CCOC(=O)[C@H]1[C@@H]2C(=O)O[C@@H](c3ccccc3)[C@@H](c3ccccc3)N2[C@@H](c2ccc(OCCOC(=O)[C@H]3C[C@H]4C(=O)N[C@@H](CCCC[N+](C)(C)C)C(=O)N4[C@H]3c3cccc(OCCO)c3)cc2)[C@]12C(=O)Nc1ccc(I)cc12`, the figure is 3.12 (inactive).
As to `O=C1C[C@@](C(=O)NCC(F)(F)F)(c2ccc([N+](=O)[O-])cc2)[C@@H](c2ccc(CO)cc2)N1C1CCCCC1`, the z-score is 1.18 (inactive).

These data come from PubChem BioAssay.
